KDM5B inhibitor = Primary screen for KDM5B Histone Demethylases FDH-coupled qHTS; AID 1347165, 2019; Lysine-specific demethylase 5B (Homo sapiens), Q9UGL1; KDM5B demethylase, FDH-coupled NADH fluorescence (FDH is formaldehyde dehydrogenase); 220,000 tested, 2.6% active; Potency, µM (highest dose often 57.7 µM), usual class: inhibitors; active = well fitted inhibition curve with a large enough effect; also: 0% is about no effect; nearly all actives have a fitted effect of over 70% in size
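Measured: NADH fluorescence change, 30 min, RT. System: KDM5BΔAP 200 nM final, H3K4me3 peptide, α-KG, Fe(II), ascorbate, NAD⁺ plus FDH, pH 7.5 HEPES. Compounds: titrated, 10 min pre-incubation with enzyme.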
Starred values were filed as active, the others as inactive; i = inactive. Only a selection was taken, and hits are over-represented in it overall. Potency is read from the fitted curve at half-maximal effect.

SMILES	KDM5B inhibitor
COc1ccccc1CNC(=O)c1ccccc1	i
COc1nccc(N2CCC(CC(=O)NCc3cccc(C(F)(F)F)c3)CC2)n1	i
CCN(Cc1ccccc1)C(=O)c1cc2c(N3CCCC3)nc(C)cn2n1	25.1µM*
COc1cccc(-c2ccnc3nc(C4CCC4)nn23)c1	28.2µM*
C[C@@H](NC(=O)c1nc2ccccc2[nH]1)c1onc(-c2ccc(F)cc2)c1C(=O)O	35.5µM*
CC(C)NC(=O)c1nc(-c2ccc(Cl)cc2Cl)c2ccccn12	79.4µM*
C[S+](=O)([O-])c1cccc(-c2ncc3c(n2)OCCN(CC2CC2)C3=O)c1	i
COc1cc(OC)cc(-c2onc(C)c2C(=O)NCCCSC)c1	i
Cc1nc(SCC(=O)NC2(C#N)CCCC2)n(C2CCCC2)c1C	i
CCOC(=O)C1C(=O)C=C(/C=C/c2ccccc2)CC1c1ccccc1 (stereo not given)	i
O=C(Nc1ccccc1)[C@@H]1C[C@@H](c2ccc(F)cc2)N([S+](=O)([O-])c2ccccc2)C1	i
CCOc1ccccc1NC(=O)Cn1c(=O)c(-c2noc(CC)n2)c2n(c1=O)CCCC2	i
Cc1ccc(C(=O)COC(=O)C2CC3CCCC(C2)C32SCCS2)s1 (stereo not given)	i
O=C(CCc1c[nH]c2ccccc12)OCC(=O)N1CCOCC1	i
CN(C)C(=O)C1CN(C(=O)COc2ccccc2)CC12CCOCC2 (stereo not given)	i
CN(CCCc1ccccc1)CC(=O)NC(C)(C#N)C1CC1 (stereo not given)	i
Cc1ccc(C(=O)NC(O)C(=O)c2ccc(Cl)cc2)cc1 (stereo not given)	i
COc1ccccc1C(=O)N1CCC(Cc2nc(-c3ccc(F)cc3)no2)CC1	i
CN(Cc1ccccc1)Cc1cc(CC2(NCc3ccccc3O)COC2)no1	i
O=C(CN1CC2CC(C1)[C@H]1CCCC(=O)N1C2)NCCCN1CCCC1 (stereo not given in full)	i
COc1cccc(CN(C)CC(=O)Nc2cc(C)nn2-c2ccccc2)c1	i
ClC(Cl)(Cl)C1c2ccccc2Nc2ccccc21	i
COc1cc(NC(=O)c2cc3n(n2)CC(c2ccc(Cl)cc2)OC3)c(OC)cc1Cl (stereo not given)	i
O=C(Cc1cccc(F)c1)N1CCOCC12CCN(Cc1ccccc1)CC2	i
CN(CC(=O)NC1(C#N)CCCC1)c1ccccc1	i
SMILES	KDM5B inhibitor
CCOc1ccccc1NC(=O)Nc1cccc(-c2ccc(N3CCOCC3)nn2)c1	i
CC(C)(C)c1nc(C(=O)N2CCCC2)n2ccncc12	100µM*
CCn1nccc1C(=O)N1CCC(Cc2ccc(C(=O)NCCOC)cc2)CC1	i
Cc1nn(C)c(C)c1CNCc1cccnc1N1CCOCC1	i
COc1cccc(C2=NN3C(C2)c2cccc(OC)c2OC32CCN(S(C)(=O)=O)CC2)c1 (stereo not given)	i
CC(=O)Nc1ccc(C2(C(=O)N3CCN(c4ccccc4)CC3)CCCCC2)cc1	i
CCOC(=O)c1ccc(NC(=O)c2sc3nc(-c4ccc(F)cc4)cn3c2C)cc1	i
CCn1nc(C(=O)NCCC(C)C)c2ccccc2c1=O	i
O=c1c(Cl)c(N2CCCC(C(F)(F)F)C2)cnn1-c1ccccc1 (stereo not given)	i
O=C(O)c1cccc(CSc2ccc3c(c2)OCCO3)c1	i
COc1cccc2c1OC1(CCN(C(C)=O)CC1)N1N=C(c3ccc(OC(F)F)cc3)CC21 (stereo not given)	i
COc1ccc(NC(=O)N2CCn3nnc(CCC(=O)N4CCOCC4)c3C2)cc1	i
Cc1c(Cl)cccc1NC(=S)NCCc1cccs1	i
CS(=O)(=O)c1ccc(CN2CCN3C(=O)N(Cc4ccccn4)C[C@H]3C2)cc1	28.2µM*
Cc1ccc(C(=O)NC(Nc2cc(C)ccc2C)C(Cl)(Cl)Cl)cc1 (stereo not given)	i
CC(=O)Nc1ccc(C2(C(=O)N3CCN(c4ccccn4)CC3)CCCCC2)cc1	28.2µM*
Fc1ccc(COc2cccc(CNCC3CCNCC3)c2)cc1	i
O=C(NCc1nnc2ccc(-c3ccccc3)nn12)c1ccc[nH]c1=O	28.2µM*
CC(C)c1ccc(-c2nn(-c3ccccc3)cc2/C=N/O)cc1	i
COc1ccc(-c2cc(N3CCCC(NC(=O)c4ccc5cc[nH]c5c4)C3)n[nH]2)cc1 (stereo not given)	i
Cc1noc(-c2ccn3c(CNC(=O)Cc4ccccc4Cl)nnc3c2)n1	25.1µM*
Cc1cccc(C(=O)N2CCCCCCNC(=O)[C@@H]3C[C@@H](C(=O)N4CCc5ccccc5C4)C[C@@H]32)c1	i
O=C(OCc1ccccc1)c1cc(=O)c2ccccc2o1	i
CNC(=O)c1cc(-c2ccncc2)cc2c1OCCN2Cc1cccnc1	i
COc1ccc(Cn2c3c(c(=O)n2Cc2ccccc2)CCN(C(=O)CCc2cccnc2)C3)cc1	i
SMILES	KDM5B inhibitor
CCn1nccc1C(=O)N1CCC(Cc2ccc(C(N)=O)cc2)CC1	i
Cn1ccc(NC(=O)C2(C)CN(Cc3ccccc3)Cc3ccc(N4CCOCC4)nc32)n1 (stereo not given)	11.2µM*
O=c1cc(-c2cccnc2)oc2c(-c3ccccc3Oc3ccccc3)nccc12	i
COc1ccc2c(ccn2CC(=O)Nc2ccc3c(c2)OCO3)c1	i
NC(=O)C1CCN(C(=O)c2cc(-c3ccccc3)nc3ccccc23)CC1	i
C/C(=N/Nc1ccc(Cl)c(Cl)c1)c1ccc(Cl)c(Cl)c1Cl	i
COc1ccc(/C=C/C(=O)Oc2ccc(OC)cc2)cc1	i
O=C(Nc1cccnc1)c1cnc2n1CCN(Cc1ccccc1)CC2	i
CCOC(=O)c1cc2cc(Cl)ccc2[nH]1	i
CC(=O)N1CCCC2(C1)CN(C)c1ccc(C(=O)NCCOc3ccccc3)cc12 (stereo not given)	31.6µM*
CCNC(=O)N(C1CC1)C1CCOC2(CCN(C(=O)CCc3ccc(OC)cc3)CC2)C1 (stereo not given)	i
O=C(Nc1c(NC2CCCCC2)c2ccccc2oc1=O)c1ccc2c(c1)OCO2	i
COCCN1C(=O)c2ccccc2C(C(=O)NCc2ccc(Cl)cc2)C12CCCC2 (stereo not given)	25.1µM*
CN(C)C[C@@H]1CN(c2ccccn2)C[C@H]1NC(=O)c1cnco1	31.6µM*
Cc1noc(CC2CCOC3(CCN(Cc4ccc(F)cc4F)CC3)C2)n1 (stereo not given)	i
Cn1c(=O)c2c(nc(NCCc3ccccc3)n2CC(O)CO)n(C)c1=O (stereo not given)	i
O=C1CC2(CCN(C(=O)c3ccccn3)CC2)Oc2ccccc21	31.6µM*
COc1ccc(Cn2c(C3CCN(C(=O)Cc4ccccc4Cl)CC3)n[nH]c2=O)cc1	i
CC(C)OC(C)C(=O)N1CCc2onc(-c3ccc(C(F)(F)F)cc3)c2C1 (stereo not given)	i
CCN(CC)S(=O)(=O)c1ccc(N2CCN(C)CC2)c(NC(=O)Cc2ccccc2)c1	i
Fc1ccc(-c2noc([C@@H]3Cc4nc[nH]c4CN3Cc3ccccc3)n2)cc1Cl	35.5µM*
O=C(NCCc1noc(-c2ccccc2)n1)C1CCCCC1	i
COCC(=O)NC[C@H]1CCN(Cc2ccc(C#N)cc2)C[C@H]1N(C)C	17.8µM*
CCCCn1c(CCC(=O)Nc2cccc(C)c2C)nc2c1c(=O)[nH]c(=O)n2CCC	i
C=CCCC(CN1CCSCC1)Oc1nccc(C)n1 (stereo not given)	i
COc1ccc(NC(=O)C2(C)CCc3cnc(N4CCOCC4)nc32)cn1 (stereo not given)	35.5µM*
CCCCNC(=O)COC(=O)Cc1nn(C)c(=O)c2ccccc12	i
